Data published in PubChem BioAssay AID1159580 (chemical genetic matrix, 2015).
Out of some 5,500 compounds screened, about 2,000 (36%) were called active. Roughly 18% stayed inconclusive and do not appear here. Cut-off read from the data, not from the text of the source: active = normalized growth mostly below about 0.91 (no sharp cut-off); inconclusive = no clear call, values can overlap the other calls; inactive = mostly above about 0.92. The list shows a part of the results.

Assay: chemical genetic growth profiling, strain panel (AID 1159580);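 note: tested at 20 µM; growth read once vehicle control cultures reached saturation at 30 °C; 1 = growth at the plate median or of vehicle wells; lower values mean less growth of the strain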
Conditions: S. cerevisiae deletion strains, growth OD

Measured: normalized growth

CC12CC[C@@H](O)CC1=CC[C@@H]1C2CCC2(C)C(=O)CC[C@@H]12 (stereo partly specified)
inactive: locus YAR019C, strain CDC15, stronger effect = lower value 1.01 | locus YBL105C, strain PKC1, stronger effect = lower value 1.01 | locus YBR135W, strain CKS1, stronger effect = lower value 1.02 | locus YBR136W, strain MEC1, stronger effect = lower value 1.01 | locus YBR160W, strain CDC28, stronger effect = lower value 1.02 | locus YDL017W, strain CDC7, stronger effect = lower value 1.02 | locus YDL028C, strain MPS1, stronger effect = lower value 1.02 | locus YDL101C, strain DUN1, stronger effect = lower value 1 | locus YDL108W, strain KIN28, stronger effect = lower value 1.01 | locus YDL132W, strain cdc53, stronger effect = lower value 1.02 | locus YDL214C, strain PRR2, stronger effect = lower value 0.915 | locus YDR052C, strain DBF4, stronger effect = lower value 1.01 | locus YDR054C, strain cdc34, stronger effect = lower value 1.01 | locus YDR226W, strain ADK1, stronger effect = lower value 1.01 | locus YDR477W, strain SNF1, stronger effect = lower value 0.909 | locus YER123W, strain YCK3, stronger effect = lower value 0.822 | locus YER133W, strain GLC7, stronger effect = lower value 0.915 | locus YFL009W, strain cdc4, stronger effect = lower value 1.02 | locus YFL029C, strain CAK1, stronger effect = lower value 1.01 | locus YFR003C, strain YPI1, stronger effect = lower value 1.01 | locus YFR019W, strain FAB1, stronger effect = lower value 0.801 | locus YFR028C, strain CDC14, stronger effect = lower value 1.01 | locus YGR040W, strain KSS1, stronger effect = lower value 0.889 | locus YGR052W, strain FMP48, stronger effect = lower value 0.924 | locus YGR092W, strain DBF2, stronger effect = lower value 0.695 | locus YHR079C, strain IRE1, stronger effect = lower value 0.96 | locus YHR082C, strain KSP1, stronger effect = lower value 0.95 | locus YHR205W, strain SCH9, stronger effect = lower value 0.852 | locus YIL147C, strain SLN1, stronger effect = lower value 1.01 | locus YJL095W, strain BCK1, stronger effect = lower value 0.815 | locus YJL128C, strain PBS2, stronger effect = lower value 0.973 | locus YJL157C, strain FAR1, stronger effect = lower value 0.893 | locus YJR016C, strain ILV3, stronger effect = lower value 1.02 | locus YJR066W, strain TOR1 (second series), stronger effect = lower value 0.848 | locus YJR066W, strain TOR1, stronger effect = lower value 0.901 | locus YKL048C, strain ELM1, stronger effect = lower value 0.957 | locus YKL067W, strain YNK1, stronger effect = lower value 0.924 | locus YKL101W, strain HSL1, stronger effect = lower value 0.913 | locus YKL193C, strain SDS22, stronger effect = lower value 1.01 | locus YKL203C, strain TOR2, stronger effect = lower value 0.92 | locus YLR113W, strain HOG1, stronger effect = lower value 0.996 | locus YLR133W, strain CKI1, stronger effect = lower value 0.904 | locus YLR403W, strain SFP1, stronger effect = lower value 0.801 | locus YML070W, strain DAK1, stronger effect = lower value 0.903 | locus YMR001C, strain CDC5, stronger effect = lower value 1 | locus YMR205C, strain PFK2 (second series), stronger effect = lower value 0.916 | locus YMR277W, strain FCP1, stronger effect = lower value 1.01 | locus YNL006W, strain LST8, stronger effect = lower value 1.02 | locus YNL020C, strain ARK1, stronger effect = lower value 0.908 | locus YNL161W, strain CBK1, stronger effect = lower value 1.02 | locus YNL183C, strain NPR1, stronger effect = lower value 0.95 | locus YNL207W, strain RIO2, stronger effect = lower value 1.01 | locus YNL222W, strain SSU72, stronger effect = lower value 1.02 | locus YNL307C, strain MCK1 (second series), stronger effect = lower value 0.787 | locus YOL078W, strain AVO1, stronger effect = lower value 1 | locus YOL136C, strain PFK27, stronger effect = lower value 0.838 | locus YOR061W, strain CKA2, stronger effect = lower value 0.861 | locus YOR119C, strain RIO1, stronger effect = lower value 0.938 | locus YOR231W, strain MKK1, stronger effect = lower value 0.912 | locus YOR329C, strain SCD5, stronger effect = lower value 1.02 | locus YPL031C, strain PHO85, stronger effect = lower value 0.899 | locus YPL153C, strain RAD53, stronger effect = lower value 0.921 | locus YPL204W, strain HRR25, stronger effect = lower value 0.853 | locus YPL209C, strain IPL1, stronger effect = lower value 1.02 | locus YPL256C, strain CLN2, stronger effect = lower value 1.07 | locus YPR025C, strain CCL1, stronger effect = lower value 1.02 | locus YPR106W, strain ISR1, stronger effect = lower value 0.998 | locus YPR111W, strain DBF20, stronger effect = lower value 1 | strain NNK1, stronger effect = lower value 1 | strain TSCII, stronger effect = lower value 1.01
active: locus YHR030C, strain SLT2, stronger effect = lower value 0.787
